KCNH2 3.1 inh: inhibitors of human KCNH2 3.1 potassium channel isoform | U2OS KCNH2 3.1, thallium flux FluxOr; active compounds read low | activity change, % (tested at about 1.8 µM) | 340,000 compounds, 0.95% hits;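 active means maximum activity change below -70%; inconclusive means maximum activity change from -70% to -50%; inactive means maximum activity change above -50%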;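 further: thallium influx rate constant from kinetic fluorescence after stimulation buffer; on the % scale 0 is the no-effect control and ±100 the full control effect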
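Virally transduced U2OS (3.1 isoform, 4 h infection in dark at RT) → overnight 37 C → FluxOr + Red40 in HBSS/HEPES, 45 min → stimulation buffer, 2 min kinetic read → rate constant vs DMSO controls.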
PTAP TSG101 blk: blocks PTAP/TSG101 interaction to inhibit HIV-1 budding | Fluorescence polarization, FITC-PTAP peptide / Tsg101 binding | Q99816 | Potency, µM (top dose mostly 115 µM), inactives show top-dose activity change, negative = inhibition, hits mostly inhibitors | 340,000 tested, under 10 active; active means well fitted inhibition curve with a large enough effect in the main read-out, with a control signal flat, not every such curve was filed as active; inconclusive means small, poorly fitted or top-dose-only effect, or effect the other way, or a change in a side signal; inactive means no such curve, though single readings can be large or run the other way; further: potency means the concentration at half of the fitted maximal effect; % of control where 0% means no effect
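FP read-out: FITC-PTAP peptide, 50 nM final, binding Tsg101 binding domain, 10 uM final; 20 min, r.t.; 10 mM HEPES pH 7.5, 0.15 M NaCl, 0.01% Tween 20, 3 mM EDTA, 0.1 mM TCEP.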
KCNH2 WT inh: blocks the wildtype human KCNH2 potassium channel | Q12809 | U2OS, BacMam KCNH2, thallium flux FluxOr; active compounds read low | activity change, % at 1.84 µM | 340,000 compounds, 0.37% hits | AID 720551;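 active means maximum activity change below -70%; inconclusive means maximum activity change between -70% and -50%; inactive means maximum activity change above -50%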; further: on the % scale 0 is the no-effect control and ±100 the full control effect
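U2OS cells transduced with wild-type KCNH2 virus are loaded with FluxOr dye for 45 min, and thallium flux is measured in kinetic reads before and after stimulation buffer. Rate constants are normalized to DMSO controls.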
Tb PFK inh: blocks T. brucei phosphofructokinase; T. brucei PFK, ADP-Glo luminescence; Potency, µM (titrated, usually from 57.5 µM), for the others: at the highest dose activity, negative = inhibition, most hits filed as inhibitors; 330,000 compounds, 0.17% hits; AID 485367; active means well fitted inhibition curve with a large enough effect; inconclusive means small, poorly fitted or top-dose-only effect, or effect the other way;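 further: potency means the concentration at half of the fitted maximal effect; 0% = uninhibited 1x PFK enzyme wells and -100% = no-enzyme wells; nearly all actives have a fitted effect of over 60% in size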
Target sequence (O15648 whole entry, looked up): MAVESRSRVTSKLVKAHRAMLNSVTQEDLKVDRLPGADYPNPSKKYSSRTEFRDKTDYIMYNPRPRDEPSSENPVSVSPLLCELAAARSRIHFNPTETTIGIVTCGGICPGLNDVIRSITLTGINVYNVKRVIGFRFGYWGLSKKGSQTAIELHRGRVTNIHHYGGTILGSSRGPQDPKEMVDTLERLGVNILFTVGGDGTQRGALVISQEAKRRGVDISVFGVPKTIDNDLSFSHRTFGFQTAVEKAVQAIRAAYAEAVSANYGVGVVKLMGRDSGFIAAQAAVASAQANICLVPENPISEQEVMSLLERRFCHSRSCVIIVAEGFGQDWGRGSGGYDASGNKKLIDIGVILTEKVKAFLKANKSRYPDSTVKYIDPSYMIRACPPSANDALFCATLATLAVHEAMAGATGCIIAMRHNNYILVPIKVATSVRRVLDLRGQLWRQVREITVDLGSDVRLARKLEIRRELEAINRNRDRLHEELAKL
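Compounds were pin-transferred as a titration series up to 57 uM into substrate buffer (0.5 mM F6P, 0.1 mM ATP, pH 8.0), then 1.25 nM PFK was added and reactions ran 45 min before ADP-Glo detection.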
* = called active by the depositor; ? = inconclusive; . = no result given. An excerpt weighted towards active compounds, which were near 1.2% of everything screened.

SMILES	KCNH2 3.1 inh	PTAP TSG101 blk	KCNH2 WT inh	Tb PFK inh
Oc1ccc2ccccc2c1C=Nc1ccc(Cl)cn1	-114.1*	1.7%	4.5	-27.9%
COc1cccc(CNC(=O)c2ccc(CS(=O)Cc3ccccc3Cl)o2)c1 (stereo not drawn)	-81.2*	.	-6.5	.
COc1ccccc1N1C(=O)C2C(c3ccc(F)cc3)NN(C(=O)c3ccc(C)cc3)C2C1=O (stereo not drawn)	9.5	-7.7%	2.2	-3.9%
Cc1ccc2nc(CCCc3nc4ccc(C)cc4[nH]3)[nH]c2c1	-78.8*	-6.2%	13.5	1.0%
CCCCN(C)C(=S)Nc1ccsc1C(=O)OC	-154.5*	0.1%	-7.4	-4.7%
C[C@H](CO)N1C[C@H](C)[C@@H](CN(C)S(=O)(=O)c2cn(C)cn2)Oc2c(NC(=O)Nc3ccc4c(c3)OCO4)cccc2C1=O	-123.5*	0.0%	-4.0	0.3%
COc1cccc(CC2(CO)CCCN(Cc3cc(F)ccc3-n3cccn3)C2)c1 (stereo not drawn)	-104.6*	-3.2%	?	2.8%
CN(CC(=O)Nc1ccccc1Sc1ccccc1)Cc1nc2ccccc2c(=O)[nH]1	-22.2	0.6%	-25.8	-2.7%
COC(CNC(=O)C1CCN(S(=O)(=O)c2cccc3nsnc23)CC1)OC	8.2	0.1%	5.8	-1.1%
COCCNC(=O)C(c1ccccc1)N(C(=O)Cn1nnc2ccccc21)c1cccnc1 (stereo not drawn)	-25.8	-5.1%	-197.4*	-7.5%
Cc1ccc(C)c(OCCC(=O)N2CCN(S(=O)(=O)c3ccc([N+](=O)[O-])cc3)CC2)c1	-139.3*	-0.5%	15.6	-1.6%
CCOC(=O)c1cnc(SCc2cccc3ccccc23)nc1N	-133.5*	-13.4%	-16.4	1.8%
Cc1cccc(C)c1C(=NCCN(C)C)c1ccccc1	-2.4	-3.0%	7.7	.
COc1ccccc1C1(O)CCN(CC(=O)Nc2nc(-c3ccccc3)cs2)CC1	-86.3*	0.0%	6.9	2.0%
CCOC(=O)[C@H]1[C@H]2COc3ccc(C)cc3[C@@H]2N2C(=O)c3cc(F)ccc3NC(=O)[C@@]12C	.	.	.	-0.5%
O=C(CCc1nnc(CCCc2ccccc2)o1)NCC(F)(F)F	-181.6*	-2.9%	-240.3*	-0.1%
O=S(=O)(NCc1ccccc1F)c1cccc(S(=O)(=O)N2CCOCC2)c1	28.4	-2.2%	-0.5	0.0%
COc1ccc(CN2CCN(Cc3ccc(C(F)(F)F)cc3)CC2)c(OC)c1	-100.9*	-0.9%	-41.0	0.3%
O=C(CSc1nnc(COc2ccc(Cl)cc2)o1)N(c1ccccc1)C1CCS(=O)(=O)C1 (stereo not drawn)	-14.8	.	34.9	.
CCOC(=O)c1cnc(SCc2ccccc2)nc1N	-21.9	-3.5%	-6.4	-18.3%
Cc1nc2c(sc(=S)n2Cc2ccco2)c(=O)n1CC(=O)Nc1ccc(F)cc1	-86.6*	-1.9%	20.6	12.8%
Cc1c(NC2=NC3(CCCCC3)Cc3ccccc32)c(=O)n(C)n1-c1ccccc1	-194.2*	-2.8%	-171.6*	-4.4%
Cc1ccccc1NS(=O)(=O)c1ccc(OCC(=O)NCC2CCCO2)cc1 (stereo not drawn)	-184.4*	.	-172.0*	-3.8%
COc1ccccc1Nc1nc(N)nc(CN2CCC(C)CC2)n1	-26.6	0.0%	52.4	-8.6%
Cc1ccc(C(=O)NCC(=O)OC(C)C(=O)Nc2ccc(N(C)C)cc2)cc1C (stereo not drawn)	-3.4	-0.4%	1.7	-0.6%
SMILES	KCNH2 3.1 inh	PTAP TSG101 blk	KCNH2 WT inh	Tb PFK inh
O=C(Nc1ccnc(-c2cccnc2)n1)c1cccs1	-13.2	-5.9%	26.5	3.8%
COc1ccc(C(=O)C2CCCN(C/C=C/c3ccccc3OC)C2)c(OC)c1 (stereo not drawn)	-70.8*	-1.6%	29.4	1.2%
CC(=O)c1cccc(NC(=O)Cc2cccs2)c1	2.6	-6.8%	0.5	-1.5%
CSc1nc2ccccc2n1Cc1c(Cl)cccc1Cl	-186.2*	-1.4%	-19.6	2.3%
Nc1nc2ccccc2n1CCOc1ccc(Br)cc1	-91.1*	-1.1%	10.3	-4.9%
CC(NC(=O)[C@H](C)NC(=O)N1CCn2c1nc1ccccc12)c1ccccc1 (stereo partly drawn)	-32.6	-2.2%	5.1	9.3%
C[C@H](NC(=O)N1CCn2c1nc1ccccc12)C(=O)NC1CC1	-135.7*	-1.7%	-1.3	0.3%
CC(C)c1ccc(-c2c(NCCc3ccccc3)c(=O)c2=O)cc1	14.7	-4.0%	-3.6	0.3%
COc1ccccc1NCCC(=O)OCC(=O)Nc1ccccc1Cl	-209.5*	-0.4%	-106.4*	2.7%
Cc1cc(C)n2nc(SCc3ccccc3F)nc2n1	4.8	-5.1%	2.7	-0.2%
Cc1ccc(C(C(=O)NC2CCCCC2)N(C(=O)CCCC(=O)Nc2ccccn2)c2ccc3c(c2)OCCO3)cc1 (stereo not drawn)	-11.9	-1.0%	-5.9	-1.4%
OC(COc1ccc(Cl)cc1)CN1CCC(Cc2ccccc2)CC1 (stereo not drawn)	-125.3*	-3.1%	-93.5*	-1.9%
O=C(CCCc1ccccc1)NCCS(=O)(=O)N1CCN(c2ccccc2)CC1	6.6	.	-0.4	.
C=C1CC2C=C(NC(C)=O)CC(C1)C2 (stereo not drawn)	-82.9*	-4.5%	-7.4	2.5%
COc1ccc(CN2CCc3c([nH]c4ccccc34)C2)cc1Br	-10.8	-2.8%	16.4	-3.5%
COC(=O)c1sccc1NC(=O)Nc1ccc(C)cc1	15.1	1.1%	5.3	-15.3%
Cc1ccc(C(=O)N/C(=C\c2ccc([N+](=O)[O-])cc2)C(=O)NCCc2ccccc2)cc1	-95.8*	-11.4%	-20.2	0.8%
CCC(=O)N1CCN(c2ccc(NC(=O)COc3ccc(C)cc3C)cc2)CC1	27.4	-2.5%	-7.5	1.0%
C=CCn1cccc(C(=O)Nc2ccc(OC)cc2)c1=O	17.8	1.4%	6.5	-2.8%
Cc1ccc(SC[C@H](Cc2ccccc2)N2CC[C@@H](C)CCC2=O)cc1	-125.9*	-3.7%	-1.0	1.1%
CCCCn1c(N)c(N(CCOC)C(=O)COC(=O)CSc2cc(C)c3ccccc3n2)c(=O)[nH]c1=O	-3.3	-11.9%	-2.3	2.3%
Nc1c(-c2ccccc2)cnn1-c1ccccc1	-9.3	0.5%	-1.8	-19.5%
CN(c1ccccc1)S(=O)(=O)c1cccc(NC(=O)C2=NN(c3ccccc3)C(=O)CC2)c1	-19.2	-3.2%	-14.1	-0.3%
O=S(=O)(c1ccc(Cl)nc1)N1CCCc2ccccc21	4.0	-1.9%	2.6	?
O=C1NN(c2ccccc2)C(=O)C2C3C=CC(C4CC34)C12 (stereo not drawn)	14.0	-4.2%	-147.0*	4.9%
Cc1ccc(OCCSc2nc(NC(C)C)nc(NC(C)C)n2)cc1	-76.1*	2.4%	-0.8	-4.5%
CC[C@]12c3[nH]c4ccccc4c3CCN1C(=O)C(CC(=O)NCCCOC)C[C@@H]2C(=O)N1CCN(C(=O)C2CC2)CC1 (stereo partly drawn)	-6.3	-0.6%	21.4	0.0%
CCCc1nc2c(nnn2Cc2ccccc2Cl)c(=O)[nH]1	-5.5	2.2%	-9.5	-5.1%
COc1ccc(CN2CCC(Cc3ccccc3)CC2)cc1OC	0.5	1.6%	26.4	3.7%
